Assay outcomes from PubChem.
Rows were chosen to be rich in hits. Some 9.2% of all compounds tested hit in one or more screens of this group.
HTT aggregate: inhibitors of mutant huntingtin aggregate formation in PC12 cells; Potency, µM (series often up to 46.1 µM), for inactives: top-dose activity change, negative = inhibition, usual class: inhibitors; hit rate 1.1% among 220,000; PC12 HttQ103-GFP aggregates, Acumen cytometry, 40 h; AID 1688; active = well fitted curve in the direction sought with a large enough effect; inconclusive = small, poorly fitted or top-dose-only effect, or another doubt; inactive = no such curve, though single readings can be large; an effect the other way counts as inactive or inconclusive; also: % is scaled to controls: 0 for no effect and ±100 for the full control effect; nearly all actives have a fitted effect of over 60% in size
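Ecdysone-promoter PC12 model expressing HTT exon 1 Q103 fused to GFP, induced by tebufenozide at 100 nM final. Compounds titrated; aggregates sized 1–25 µm scored on a 488 nm laser cytometer.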
KDM4E inh: blocks human JMJD2E demethylase activity | JMJD2E catalytic domain, FDH-coupled NADH fluorescence (FDH is formaldehyde dehydrogenase) | Potency, µM (doses to about 57.1 µM), without a hit: at the highest dose activity change, negative = inhibition, hits mostly inhibitors | hit rate 1.6% among 230,000;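 also: 0% = wells with enzyme and -100% = buffer wells without enzyme; nearly all actives have a fitted effect of over 50% in size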
HPGD block: HPGD (human) dehydrogenase inhibition; P15428; hit rate 4.3% among 150,000; purified HPGD, NADH fluorescence kinetic, PGE2 substrate; AID 894; Potency, µM, inactives show top-dose activity change, negative = inhibition, hits mostly inhibitors; also: % is scaled to controls: 0 for no effect and ±100 for the full control effect
Target sequence (P15428 whole entry, looked up): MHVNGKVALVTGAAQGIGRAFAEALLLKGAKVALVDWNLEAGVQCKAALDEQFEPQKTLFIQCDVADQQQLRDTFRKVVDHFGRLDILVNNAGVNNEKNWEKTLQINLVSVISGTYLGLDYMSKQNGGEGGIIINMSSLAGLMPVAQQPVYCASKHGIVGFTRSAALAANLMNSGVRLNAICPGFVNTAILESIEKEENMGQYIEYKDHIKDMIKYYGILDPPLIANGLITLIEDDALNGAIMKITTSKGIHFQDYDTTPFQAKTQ
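20 nM HPGD preincubated 15 min at room temperature with compound in 50 mM Tris-HCl pH 8, 0.01% Tween 20. Started with 1 mM NAD+ and 30 uM prostaglandin E2; NADH fluorescence (360/450 nm) read 5 times over 30-s intervals, last minus first.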
ALDH1A1 inh: inhibitors of human aldehyde dehydrogenase 1A1; P00352; Purified ALDH1A1, NADH fluorescence, propionaldehyde substrate; Potency, µM (highest dose often 75.3 µM), for inactives: top-dose activity, negative = inhibition, usual class: inhibitors; hit rate 7.3% among 220,000; AID 1030;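 also: plate controls were no enzyme wells and a reference inhibitor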
Target sequence (P00352 whole entry, looked up): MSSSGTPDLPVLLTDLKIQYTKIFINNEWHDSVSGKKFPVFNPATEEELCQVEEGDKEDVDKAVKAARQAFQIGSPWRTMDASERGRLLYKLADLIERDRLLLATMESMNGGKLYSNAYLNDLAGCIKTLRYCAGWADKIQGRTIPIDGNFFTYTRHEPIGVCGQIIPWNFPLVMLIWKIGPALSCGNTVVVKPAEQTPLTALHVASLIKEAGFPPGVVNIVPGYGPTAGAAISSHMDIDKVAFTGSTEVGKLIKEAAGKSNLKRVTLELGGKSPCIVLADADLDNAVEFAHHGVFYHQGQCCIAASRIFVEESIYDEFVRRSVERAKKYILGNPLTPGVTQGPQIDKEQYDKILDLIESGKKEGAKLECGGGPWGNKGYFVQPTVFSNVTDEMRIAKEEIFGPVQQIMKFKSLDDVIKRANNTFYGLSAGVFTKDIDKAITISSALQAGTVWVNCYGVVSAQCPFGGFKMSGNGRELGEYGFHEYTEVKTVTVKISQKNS
Lamin A splicing: modulators of lamin A splicing; HeLa LMNA splicing GFP/RFP minigene ratio, 48 h; Potency, µM (top dose mostly 46.1 µM), for inactives: top-dose ratio change, negative = inhibition, most hits filed as inhibitors; hit rate 0.01% among 200,000; active = well fitted inhibition curve with a large enough effect in the signal ratio, with a control signal flat, not every such curve was filed as active; inconclusive = small, poorly fitted or top-dose-only effect, or effect the other way, or a change in a side signal; the % refers to the signal ratio; also: % is scaled to controls: 0 for no effect and ±100 for the full control effect
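S3 HeLa cells stably expressing lamin A-EGFP splicing minigene plus DsRed2, 600 cells/well, 48 h compound exposure at 37C. Laser-scanning cytometry; analysed as GFP (500-530 nm)/RFP (575-640 nm) total intensity ratio; 0.5% DMSO vehicle.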
HTT ATP protect: cytoprotection in Huntington HTT-Q103 PC12 cell model. PC12 HTT-Q103 induced, cytoprotection, ATP luminescence, 40 h. Potency, µM (titrated, usually from 56.4 µM), for inactives: cytoprotection (ATP increase), usual class: activators. hit rate 0.14% among 230,000. AID 1471; active = well fitted curve in the direction sought with a large enough effect; inconclusive = small, poorly fitted or top-dose-only effect, or another doubt; inactive = no such curve, though single readings can be large; an effect the other way counts as inactive or inconclusive; also: % of control where 0% means no effect; nearly all actives have a fitted effect of over 45% in size
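PC12 cells with ecdysone-inducible HTT exon 1 Q103-GFP, induced with 100 nM tebufenozide and co-treated with library compounds in a dose series (1536-well, 1500 cells/well). Cytoprotection read as ATP content by ATPlite luminescence.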
* marks the source's active call; other numbers are inactive results; ? = inconclusive; · = no result shown; [ ] = remark or other dose. Unless noted, calls follow the shape of the dose curve; as a rule, active = well fitted inhibition curve with a large enough effect (not every such curve was filed as active); inconclusive = small, poorly fitted or top-dose-only effect, or another doubt; inactive = no such curve, though single readings can be large or run the other way. Potency is read from the fitted curve at half-maximal effect.

SMILES	HTT aggregate	KDM4E inh	HPGD block	ALDH1A1 inh	Lamin A splicing	HTT ATP protect
O=C(OCn1ncc(Br)c(Br)c1=O)c1ccc(F)cc1	4µM*	2%	22µM*	0.089µM*	?	-98%[10 µM]
CCC(CO)NCc1cc(OC)c(OCC(=O)NCCc2ccccc2)cc1Br (configuration not stated)	-11%	1%	-13%	0%	4%	·
O=C(O)/C=C\C(=O)NNC(=O)c1cc(-c2ccccc2)n[nH]1	33%[9.22 µM]	?	·	25µM*	·	7%[10 µM]
CC(C)(C=O)C1=CC(=O)c2ccccc2C1=O	?	4%	7.1µM*	1.6µM*	?	-45%[10 µM]
N#CC1=C(SCC(=O)Nc2ccc(C(=O)O)cc2)NC(=O)CC1c1ccco1 (configuration not stated)	16%[9.22 µM]	6%	·	13µM*	30%[46 µM]	0%[10 µM]
COc1ccccc1OCC(=O)Nc1nnc(-c2ccco2)s1	5%	0%	-22%	7.1µM*	-4%	-4%
CN(C(=O)c1ccc(=O)n(Cc2ccc(Cl)cc2)c1)c1ccccc1	5%	2%	·	14µM*	·	-55%
Cc1ccc2c(CSc3nnc4ccccn34)cc(=O)oc2c1C	-1%	-3%	-12%	?	7%	·
COc1ccc(NC(=S)Nc2cccc(Cl)c2Cl)cc1OC	7%	-11%	·	?	?	·
NNC(=O)C(Cc1c[nH]c2ccccc12)NC(=O)c1ccccc1 (configuration not stated)	5%[9.22 µM]	58%	·	-18%	·	-18%[10 µM]
Clc1ccccc1Cn1nnc2c(Nc3ccccc3)ncnc21	?	?	-23%	25µM*	?	-26%
O=C(C[n+]1ccn(CCCNP2(=O)C=C(c3ccccc3)OC(c3ccccc3)=C2)c1)c1cccs1	-7%	3%	·	14µM*	-1%[46 µM]	-19%
O=C(Nc1ccc(NC(=O)c2cccs2)cc1)c1ccco1	19%	?	-14%	-3%	18%	-23%
NS(=O)(=O)O	·	·	-14%	15%	·	-27%
COC(=O)CNc1nc(C2CC2)nc2c1nnn2Cc1ccccc1Cl	7%	-5%	1%	1.6µM*	-8%	-13%[10 µM]
Cc1cc2c(cc1Cl)N(C(=O)Nc1ccnc3ccccc13)CC2	·	-4%	-9%	-9%	?	-17%[1.9 µM]
NC(=O)c1sc2nc(-c3ccccc3)c3c(c2c1N)CCCC3	6.3µM*	?	·	?	·	-32%
CC(C)Cc1nnc(NC(=O)CS(=O)(=O)Cc2ccccc2)s1	?	-3%	-28%	?	0%	13%[10 µM]
CCOc1ccc(C(C)C)cc1S(=O)(=O)Nc1cccc(-c2ccc(N3CCOCC3)nn2)c1	·	·	·	·	-10%[46 µM]	·
COc1ccc(-n2ccnc2)cc1	-5%	12%	·	2%	?	18%[10 µM]
O=C(c1cccc(F)c1)N1CCC2(CC1)CCN(c1ccncc1)CC2	·	·	-13%	20%	·	15%
Cc1ccc(C(=O)c2ccc([N+](=O)[O-])cc2)cc1	-31%	-4%	-12%	-7%	28%	12%
Cc1ccccc1CNC(=O)CN1CCSc2ccccc21	·	·	·	·	5%[46 µM]	·
COc1ccc(CN2CCN(C(=O)c3cccs3)CC2)c(OC)c1OC	-1%	?	-11%	18µM*	0%	-3%
Cc1ccc(NC(=O)CNc2ccc(OC(C)C)cc2)c(C)c1	3%	-5%	-10%	4.5µM*	-15%	-4%[10 µM]
SMILES	HTT aggregate	KDM4E inh	HPGD block	ALDH1A1 inh	Lamin A splicing	HTT ATP protect
CCc1c(C)sc(NC(=O)c2noc(C)c2[N+](=O)[O-])c1C#N	0%	-9%	·	18µM*	-6%[46 µM]	18%
CC(=O)c1cc(CN2CCN(C3CCCCC3)C(CCO)C2)cs1 (configuration not stated)	0%[9.22 µM]	-1%	·	-3%	16%[46 µM]	11%[10 µM]
COc1ccccc1-c1nnc(NC(=O)c2ccc(S(=O)(=O)N(C)C)cc2)o1	13%[9.22 µM]	?	-8%	6%	?	-3%
O=C(c1ccco1)N1CCN(C/C=C/c2ccccc2)CC1	20%	?	·	?	-3%	-12%
CCOC(=O)c1c(NC(=S)Nc2ccccc2)sc2c1CC(C)(C)SC2	0%	1%	?	2.5µM*	-18%	5%[10 µM]
COc1cc(SC)ccc1C(=O)N1CCN(c2ccccc2)CC1	5%[9.22 µM]	11%	·	-5%	-9%[46 µM]	14%[10 µM]
O=C(NCc1cccs1)c1cc(-c2ccccc2)nc2ccccc12	-15%	20%	-13%	0%	?	-11%[10 µM]
O=C1CNC(=O)/C1=C/c1ccc(O)cc1	10%	?	?	32µM*	4%	7%
O=C(NC1CCCC1)C1CCC(CNS(=O)(=O)c2cccs2)CC1 (configuration not stated)	9%	5%	22µM*	22µM*	-8%	·
Fc1ccc(C[n+]2csc3ccccc32)cc1	2%	?	10µM*	4µM*	?	28%
COc1cc(CN2CCNC(=O)C2CC(=O)NCCC2=CCCCC2)cc(OC)c1 (configuration not stated)	-4%[9.22 µM]	-19%	·	20µM*	?	11%[10 µM]
CCOc1cc(C(=O)NC(=S)Nc2ccc(Cl)c(C(=O)O)c2)cc(OCC)c1OCC	2%[9.22 µM]	-4%	·	19µM*	·	-6%[10 µM]
O=S(=O)(c1cnc(Cl)c(Br)c1)N1CCc2ccccc21	-4%[9.22 µM]	-11%	·	2.8µM*	·	-2%[10 µM]
C=CCn1c(-c2csc(-c3ccc(Cl)cc3)n2)n[nH]c1=S	3%	-12%	-24%	?	1%	-15%
O=C(NC(=S)Nc1ccccc1)c1cc(-c2ccccc2)nc2ccccc12	5%	?	20µM*	1.3µM*	-31%	23%
N#Cc1c(/N=C/c2cccs2)sc2c1CCCCC2	-3%	-3%	?	?	9%	-66%
Cc1c(C)n(CC(O)CNc2ccccc2)c2ccccc12 (configuration not stated)	9%[9.22 µM]	18µM*	·	?	·	29%[10 µM]
O=C(CC1(O)C(=O)N(Cc2cccc3ccccc23)c2ccccc21)c1cccnc1 (configuration not stated)	-21%	3%	-22%	0.11µM*	?	9%
CC(=O)Nc1ccc(-c2cc(NC(C)=O)n(-c3ccccc3)n2)cc1	32%	-7%	·	5%	9%	12%
COc1ccc(-n2ncc(C(=O)Nc3cccc(C(F)(F)F)c3)c2C2CCN(C(=O)OC(C)(C)C)CC2)cc1	·	·	·	·	18%[46 µM]	·
C=CCOc1c(Cl)cc(CNc2nccs2)cc1OC	-15%	7%	·	13µM*	-2%[46 µM]	-29%
Cc1ccc(NC(=O)COC(=O)CCC(=O)c2ccc(Cl)cc2)cc1S(=O)(=O)N(C)C	?	1%	·	-17%	-13%	1%[10 µM]
